The panel holds about 83,000 compounds, 20% with a hit somewhere; the sample as a whole holds those more often.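 Growth was measured after 48 h exposure to one concentration of compound in 96-well plates. Values under 10 count as active.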 Activity calls are given as the source filed them.
test system: MDA-MB-468 breast; test: NCI-60 one-dose screen, 48 h (100 = growth as untreated, 0 = no growth, -100 = all killed); conditions: 10 µM unless noted

| SMILES | growth |
| --- | --- |
| CCN(CC)CCC(C(=O)O)(c1ccccc1)c1ccccc1 | 120% (inactive) |
| COc1cc2[nH]c(C(=O)c3cc(OC)c(OC)c(OC)c3)c(N)c2cc1C#CC1CC1 | 23.4% (inactive) |
| C=C(C=O)[C@@H]1CC[C@]2(CO)CC[C@]3(C)[C@H](CC[C@@H]4[C@@]5(C)CCCNC(C)(C)[C@@H]5CC[C@]43C)[C@@H]12 | 48.6% (inactive) |
| CC(C)(C)C(=O)OCOP(=O)(OCOC(=O)C(C)(C)C)C1CCCN(OC(=O)c2ccccc2)C1=O (stereo not given) | 29.6% (inactive) |
| Cc1ccc(S(=O)(=O)N/N=C2\CC3CCC2C3)cc1 (stereo not given) | 110% (inactive) |
| O=C(COc1cc(O)c2c(=O)cc(-c3ccccc3)oc2c1)Nc1ccccc1C(F)(F)F | 67.6% (inactive) |
| CCCCCCCCCCCCCCCCCCOc1ccc(CC(=O)OCC[N+]2(C)CCCCC2)cc1 | 92.2% (inactive) |
| COc1ccc(C2CC(=O)c3c(nc4ccc(Cl)cc4c3N)C2)cc1 (stereo not given) | 104% (inactive) |
| Nc1nc(N)c2c(n1)NC(c1cccc(Nc3ccnc4cc(C(F)(F)F)ccc34)c1)CC(c1ccc3c(c1)OCO3)=N2 (stereo not given) | 58% (inactive) |
| COc1cccc(-c2nc(-c3ccc(NC(=O)c4ccccc4)cc3)[nH]c2-c2ccnc(Br)c2)c1 | 28.8% (inactive) |
